# Bioassay records: PubChem BioAssay, Buhrlage Lab, Dana-Farber Cancer Institute and Novartis Institutes for BioMedical Research (Cambridge, Mass)
# Sampled rows, rich in hits. Any-hit rate of the full collection: about 11%.
# USP30 block – inhibitors of human USP30 deubiquitinase; purified USP30, Ub-rhodamine cleavage fluorescence; inhibition, % at 25 µM; 47,000 compounds, 5.3% hits
# USP17 block – inhibitors of human USP17 deubiquitinase; A8MUK1; purified USP17, Ub-rhodamine cleavage fluorescence, 3 h; inhibition, % at 50 µM; 47,000 compounds, 6.5% hits; AID 1645855
# USP28 block – blocks human USP28 ubiquitin-rhodamine cleavage; Q96RU2; purified USP28, Ub-rhodamine cleavage fluorescence, 30 min; inhibition, % at 25 µM; 47,000 compounds, 3% hits; AID 1645857
# OTUD3 inh – inhibitors of human OTUD3 deubiquitinase; inhibition, % at 25 µM; purified OTUD3, Ub-rhodamine fluorescence, 2 h; 47,000 compounds, 0.7% hits; Q5T2D3
# Target sequence (Q5T2D3 whole entry, looked up): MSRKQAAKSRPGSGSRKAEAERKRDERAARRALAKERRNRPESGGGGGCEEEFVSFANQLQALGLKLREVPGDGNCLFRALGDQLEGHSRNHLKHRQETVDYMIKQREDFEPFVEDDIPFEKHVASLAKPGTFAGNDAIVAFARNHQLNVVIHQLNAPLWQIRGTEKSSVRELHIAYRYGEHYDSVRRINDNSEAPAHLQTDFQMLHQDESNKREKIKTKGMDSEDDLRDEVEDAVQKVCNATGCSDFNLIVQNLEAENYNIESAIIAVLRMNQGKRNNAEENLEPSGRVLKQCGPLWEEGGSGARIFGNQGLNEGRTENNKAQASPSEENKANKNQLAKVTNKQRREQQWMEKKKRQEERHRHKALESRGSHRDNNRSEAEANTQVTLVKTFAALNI
# Active calls of the source: *; x = not tested or not shown. No stated cut-off is given here; in the data, active means inhibition above about 30%; inactive means the rest.
SMILES,USP30 block,USP17 block,USP28 block,OTUD3 inh
CC(=O)c1ccc(NC(=O)CC2C(=O)Nc3nc4ccccc4n32)cc1 (centres undefined),-14,75*,8,0
CCCS(=O)(=O)N1CCC2(C/C=C/Cc3ccccc3OCC(=O)NC2)CC1,12,-5,-1,-4
COc1cccc(C(=O)Nc2ccc(-n3cnnn3)cc2)c1,51*,32*,17,8
COc1cc(OC)c2c(C)c(CC(=O)Nc3cccc(C(C)O)c3)c(=O)oc2c1 (centres undefined),7,30*,9,5
COc1ccc(CNC(=O)c2cccc(N3C(=O)N4CCc5c([nH]c6ccccc56)[C@@]4(C)C3=O)c2)cc1,0,0,-7,-15
Cc1cc(F)ccc1NS(=O)(=O)c1c[nH]c2ccc([N+](=O)[O-])cc12,42*,46*,8,-3
COc1ccc(N(C(=O)CCCC(=O)Nc2ccccn2)C(C(=O)NC2CCCCC2)c2ccc(Cl)cc2)c(OC)c1 (centres undefined),19,0,-10,0
O=C(/C=C/c1ccc2c(c1)OCO2)N1CCCc2ccccc21,46*,18,25,30
O=C(C1Cn2ccnc2C2(CCN(Cc3cccc(Cl)c3)CC2)O1)N1CCOCC1 (centres undefined),-19,-27,-12,-4
CC1=C(Cn2c3cccc(=O)c-3nc3ccccc32)CCC(C)(C)C1,20,78*,74*,74*
Cc1nc2c(c(Nc3ccc(N4CCCCC4)cc3)n1)CCC2,11,6,1,-1
CCc1nnc2ccc(C(=O)NCc3ccc(Cl)cc3)cn12,20,15,21,19
Cc1ccc(C(C)C)cc1OCC(=O)Nc1nc2ccccc2[nH]1,17,8,4,4
NC(=O)c1c[nH]n2c(=O)cc(C3CC(=O)N(c4cccc(F)c4)C3)nc12 (centres undefined),-41,-19,-12,-2
CCc1nc2ccc(C(=O)NCc3ccc(OC)cc3)cc2nc1CC,-7,12,11,2
COc1ccc(CNC2(c3noc(C)n3)CCCC2)cn1,11,8,1,1
CC(=O)c1cccc(NS(=O)(=O)c2ccc(-c3cc(C)no3)s2)c1,15,11,8,8
CCCN1CCN(C(=O)CN2CCC3(CCC2=O)NC(=O)c2ccccc2O3)CC1 (centres undefined),-10,-9,-23,-7
CCc1cccc2c(C(=O)COC(=O)C(NC(=O)c3cccc(S(=O)(=O)N4CCOCC4)c3)C(C)C)c[nH]c12 (centres undefined),-28,10,1,0
C[C@]12C(=O)N(CCN3CCOCC3)CC(=O)N1CC(c1ccc(Br)cc1)c1c2[nH]c2ccccc12 (some centres undefined),-40,-87,-5,-10
COc1ccc(S(=O)(=O)N2CCC(c3ncc(C)[nH]3)C2)cc1 (centres undefined),31*,12,9,12
COc1cccc(N2C(=O)c3cccnc3C2Nc2ccc(C)cc2)c1 (centres undefined),-22,-17,-13,-22
CN(CC1COc2ccccc2O1)C(=O)c1cncc(-c2cncnc2)c1 (centres undefined),6,2,-2,-8
CC1(C)Cc2c(ccc3ccccc23)C2CC(O)C(=O)N21 (centres undefined),-92,-17,-19,-17
COc1ccc(-n2ccn3c(CCC(=O)NCc4ccc(F)cc4)nnc3c2=O)cc1,17,69*,-2,10
SMILES,USP30 block,USP17 block,USP28 block,OTUD3 inh
CC(C)C12CN3CC(C(C)C)(CN(C1)C3c1ccc([N+](=O)[O-])o1)C2=O (centres undefined),17,17,11,25
CC(=O)c1cccc(NC(=O)c2ccc(-c3noc(C)n3)cc2)c1,14,21,30*,14
Cc1cc(C)c(S(=O)(=O)N2CCC(C(=O)OC(C)C(=O)Nc3ccccc3-c3ccccc3)CC2)c(C)c1 (centres undefined),-4,-2,3,7
CCOC(=O)N1CCC(NC(=O)CCn2c(=S)oc3ccccc32)CC1,34*,26,17,21
CCn1c(=O)c(C(=O)NCc2cccc(F)c2)nc2cccnc21,-7,x,-5,-1
O=C(CCn1cnc2ccccc2c1=O)Nc1ccc(Cl)cc1,14,40*,21,7
COc1ccc(OCC(=O)N2CCC(c3nc4ccccc4cc3C(N)=O)CC2)cc1,-18,-11,-4,0
Cc1ccc(N2CCN(Cc3ccn(C)c(=O)c3)CC2)cc1,x,-2,x,11
COC(=O)c1ccc(NS(=O)(=O)c2c[nH]c3ccc([N+](=O)[O-])cc23)cc1,28,45*,14,2
COc1ccc(-c2noc(CCn3c(=O)[nH]c4ccccc4c3=O)n2)cc1,-98,-1,-10,-31
O=C1NC(=N/N=C/c2ccccc2)SC1Cc1cc(C(F)(F)F)ccc1Cl (centres undefined),35*,36*,8,29
COc1ccc2occ(-c3ccc4c(c3)OCCO4)c(=O)c2c1,33*,16,9,16
COc1cccc(NC(=O)NC2CCN(c3ccccc3)C2=O)c1 (centres undefined),15,9,6,7
COc1ccc(-n2nc(C)c3c2NC(=O)CC3C(=O)c2ccc(Cl)s2)cc1 (centres undefined),-17,-12,-17,-8
COc1cc2c(cc1OC)CN(C(=O)CCS(=O)(=O)c1ccc(Cl)cc1)CC2,-70,32*,-4,-20
Cc1cccc(-n2ccnc(SCC(=O)Nc3ccc(Cl)cc3F)c2=O)c1,49*,76*,38*,11
Cc1ccc(Cn2cc(-c3noc(-c4ccncc4)n3)nn2)cc1,26,79*,8,11
NC(=O)c1cc(-c2csc(NNc3ccccc3)n2)ccc1O,-61,47*,3,4
O=C(Cn1ncc2c(N3CCCCC3)ncnc21)NCc1ccc2c(c1)OCO2,55*,55*,13,17
CCOc1ccc2ccccc2c1C(=O)N1CC(=O)Nc2ccc(C)cc2C1c1ccc(F)cc1 (centres undefined),43*,9,17,-1
O=C(Cn1c(-c2nc(-c3ccccc3)no2)cccc1=O)Nc1ccccc1,22,34*,7,5
O=C(CSc1nnc(-c2cc3ccccc3[nH]2)o1)Nc1cccc(F)c1,-85,-38,-21,-22
COC(=O)CCC(c1ncc(C(F)(F)F)cc1Cl)S(=O)(=O)c1ccccc1 (centres undefined),58*,44*,23,24
